# Publication PMC5540273 (PLoS ONE, 2017)
# Key:
# Settings in all cases: concentration: 1 μM, replicates: in singlicate; n = 1
# MEK5 = test system: T1, MEK5
# T1 construct: gene MAP2K5
# MEK6 = test system: T2, MEK6
# T2 construct: gene MAP2K6
# MELK = test system: MELK
# MERTK = test system: MERTK
# MET = test system: MET
# MINK = test system: T3, MINK
# T3 construct: gene MINK1
# MKK7 = test system: MKK7
# MKNK1 = test system: MKNK1
# MKNK2 = test system: MKNK2
# MLCK = test system: T4, MLCK
# T4 construct: gene MYLK3
# MLK1 = test system: T5, MLK1
# T5 construct: gene MAP3K9
# MLK2 = test system: MLK2
# MLK3 = test system: MLK3
# MRCKA = test system: MRCKA
# MRCKB = test system: T6, MRCKB
# T6 construct: gene CDC42BPB
# MST1R = test system: MST1R
# MST1 = test system: T7, MST1
# T7 construct: gene STK4
# MST2 = test system: T8, MST2
# T8 construct: gene STK3
# MST3 = test system: T9, MST3
# T9 construct: gene STK24
# MST4 = test system: MST4
# 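Note: KINOMEscan kinase panel screen.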
SMILES,%Inh (MEK5) [%],%Inh (MEK6) [%],%Inh (MELK) [%],%Inh (MERTK) [%],%Inh (MET) [%],%Inh (MINK) [%],%Inh (MKK7) [%],%Inh (MKNK1) [%],%Inh (MKNK2) [%],%Inh (MLCK) [%],%Inh (MLK1) [%],%Inh (MLK2) [%],%Inh (MLK3) [%],%Inh (MRCKA) [%],%Inh (MRCKB) [%],%Inh (MST1R) [%],%Inh (MST1) [%],%Inh (MST2) [%],%Inh (MST3) [%],%Inh (MST4) [%]
O=C(Nc1cccc(Oc2ccc3nc(NC(=O)C4CC4)cn3n2)c1)c1ccccc1C(F)(F)F,99.8,14,15,26,7,2,0,0,0,0,6,4,0,24,0,23,10,18,0,0
Nc1n[nH]c2cnc(-c3ccccc3)cc12 [SB-642124],52,0,28,43,0,53,0,13,8,1,0,0,0,16,3,37,4,8,0,5
Nc1ncc(-c2cccnc2)c2scc(-c3ccc4c(c3)CCN4C(=O)Cc3ccccc3)c12 [GSK683281],99.7,0,100,69,33,41,30,5,15,14,10,11,7,23,79,78,95.8,36,8,13
c1ccc(-c2n[nH]cc2Nc2ccnc3ccccc23)nc1 [GW694077],31,8,21,0,100,61,0,13,85,2,11,0,0,18,0,12,0,0,0,0
Cn1cc(-c2[nH]c3cc(NC(=O)[C@H](N)C4CCCCC4)cc4c3c2C=NNC4=O)cn1,100,3,60,95.1,5,96.5,0,100,100,84,88,69,83,0,0,15,27,99.1,55,97.5
C[C@@H]1CC[C@@H](C(=O)Nc2ccccc2)CN1c1cc(-c2ccc3c(N)n[nH]c3c2)nc(N)n1 [GSK2286062],4,8,31,39,0,9,0,0,12,16,7,0,13,0,0,26,0,0,11,0
COc1cc2c(cc1OCCN1CCNCC1)ncc1c3ccc(C#N)cc3[nH]c21,99.6,0,35,0,5,86,12,100,99,97.5,0,0,0,6,0,9,0,60,12,28
CCc1ccc(-c2ccc3c(c2)-c2c(cnn2C)S(=O)(=O)N3C)cc1,0,0,0,0,26,0,0,0,0,1,7,0,0,0,0,31,0,0,0,0
CN(c1ccc(NC(=O)Nc2cc(C(F)(F)F)ccc2F)cc1)c1ccnc(Nc2ccc(S(N)(=O)=O)cc2)n1 [GW809893],98.8,100,12,98.2,88,76,2,50,98.9,28,75,34,66,0,0,99.7,80,2,29,28
O=C(Nc1ccccc1F)NC1CCN(c2ccnc(Nc3ccc(F)cc3)n2)CC1 [GSK1379800],13,0,15,0,0,0,17,0,0,0,0,0,0,35,0,33,1,2,0,5
